Results taken from the antibiotic and cytotoxicity screens of Wong et al. (2023).
About 3,300 (8.5%) of roughly 39,000 compounds were called active. The sample holds actives, similar compounds and a random draw of the others, so the mix is not that of the screen.

Each compound was assayed on HepG2 (assay: cytotoxicity call (relative viability < 0.9)). Conditions: 10 µM.
For `O=C(NO)c1ccc(C(=O)N/N=C/[C@H](O)[C@H](O)[C@@H](O)[C@@H](O)CO)cc1`, the cytotoxicity call was “inactive”. `CNC(=O)[C@@]12CCC3(CCN(C(=O)COC)CC3)[C@H]1CN(S(C)(=O)=O)C2` was tested, and the cytotoxicity call was “inactive”. With `C[C@@H]1CN([C@H](C)CO)C(=O)c2cc(NC(=O)Cc3ccccc3)ccc2O[C@@H]1CN(C)Cc1ccc(Oc2ccccc2)cc1` the cytotoxicity call was “inactive”. For `C[C@@H]1CCCCO[C@H](CN(C)S(=O)(=O)c2cccs2)[C@@H](C)CN([C@@H](C)CO)C(=O)c2cc(NC(=O)Nc3ccc(C(F)(F)F)cc3)ccc2O1`, the cytotoxicity call was “active”. With `C[C@@H]1CN([C@@H](C)CO)C(=O)c2cc(NS(=O)(=O)c3ccc(Cl)cc3)ccc2O[C@@H]1CN(C)Cc1ccc(Oc2ccccc2)cc1` the cytotoxicity call was “active”. For `Cc1noc(C)c1NC(=O)N[C@@H]1C=C[C@@H](CC(=O)N2CCN(C)CC2)O[C@H]1CO`, the cytotoxicity call was “inactive”. For `C[C@@H]1CN([C@H](C)CO)C(=O)c2cc(NC(=O)Nc3cccc4ccccc34)ccc2O[C@@H](C)CCCCO[C@@H]1CN(C)Cc1ccc(C(=O)O)cc1`, the cytotoxicity call was “inactive”. With `O=S1(=O)N[C@H](c2ccccc2)CO1` the cytotoxicity call was “inactive”. In the case of `C[C@@H]1CCCCO[C@H](CN(C)Cc2ccc(C(F)(F)F)cc2)[C@@H](C)CN([C@H](C)CO)C(=O)c2cc(NS(=O)(=O)c3ccc(Cl)cc3)ccc2O1`, the cytotoxicity call is reported as “active”. `COc1ccc(NC(=O)Nc2ccc3c(c2)C(=O)N([C@@H](C)CO)C[C@@H](C)[C@@H](CN(C)S(=O)(=O)c2ccc(F)cc2)OCCCC[C@H](C)O3)cc1` was tested, and the cytotoxicity call was “inactive”. `COc1ccc(S(=O)(=O)Nc2ccc3c(c2)CC(=O)N([C@@H](C)CO)C[C@H](C)[C@H](CN(C)C)O3)cc1` was tested, and the cytotoxicity call was “inactive”. In the case of `COc1ccc(S(=O)(=O)Nc2ccc3c(c2)C(=O)N([C@H](C)CO)C[C@H](C)[C@H](CN(C)C(=O)C2CCCCC2)OCCCC[C@H](C)O3)cc1`, the cytotoxicity call is reported as “active”. In the case of `C[C@@H]1CC=CC[C@H](c2cccc(Cl)c2)NC(=O)[C@@H](Cc2ccccc2)N(C)C(=O)c2ccccc2O1`, the cytotoxicity call is reported as “inactive”. With `C[C@@H]1CN([C@@H](C)CO)C(=O)c2cc(NS(=O)(=O)c3cn(C)cn3)ccc2O[C@H]1CN(C)C(=O)Nc1ccc(F)cc1` the cytotoxicity call was “inactive”. In the case of `Cc1noc(C)c1NC(=O)N(C)C[C@@H]1Oc2ccc(NC(=O)Cn3cnnn3)cc2C(=O)N([C@H](C)CO)C[C@@H]1C`, the cytotoxicity call is reported as “inactive”. For `C[C@H]1CN([C@@H](C)CO)C(=O)c2cc(C#CC3(O)CCCC3)cnc2O[C@@H]1CN(C)S(=O)(=O)c1ccccc1`, the cytotoxicity call was “inactive”. `C[C@@H]1CN([C@H](C)CO)C(=O)c2cc(NC(=O)Nc3ccc(C(F)(F)F)cc3)ccc2O[C@@H]1CN(C)C(=O)NC1CCCCC1` was tested, and the cytotoxicity call was “active”. For `CSCCC(NC(=O)C(Cc1c[nH]c2ccccc12)NC(=O)CCNC(=O)OC(C)(C)C)C(=O)NC(CC(=O)O)C(=O)NC(Cc1ccccc1)C(N)=O` (stereo unspecified), the cytotoxicity call was “inactive”. In the case of `O=C(C[C@@H]1C[C@@H]2c3cc(NC(=O)c4ccc5c(c4)OCO5)ccc3O[C@@H]2[C@@H](CO)O1)NCCc1ccccc1`, the cytotoxicity call is reported as “inactive”. In the case of `C[C@@H]1CN([C@H](C)CO)C(=O)c2cc(C#CCc3ccccc3)cnc2O[C@H]1CN(C)C(=O)C1CCOCC1`, the cytotoxicity call is reported as “inactive”. In the case of `NS(=O)(=O)c1ccccc1`, the cytotoxicity call is reported as “inactive”. With `C[C@H](CO)N1C[C@H](C)[C@@H](CN(C)Cc2ccc(C(F)(F)F)cc2)Oc2ccc(NS(=O)(=O)c3ccc(Cl)cc3)cc2CC1=O` the cytotoxicity call was “inactive”. `CO[C@@H]1CN(C)C(=O)c2cc(NC(=O)Nc3ccccc3F)ccc2OC[C@@H](C)N(Cc2ccccc2C(=O)O)C[C@H]1C` was tested, and the cytotoxicity call was “inactive”. `C[C@H](CO)N1C[C@H](C)[C@H](CN(C)S(C)(=O)=O)Oc2ccc(NS(=O)(=O)c3ccccc3)cc2C1=O` was tested, and the cytotoxicity call was “inactive”. With `COc1ccc(C[C@H]2c3cc(OC)c(OC)cc3CC[N@+]2(C)CCC(=O)OCCCCCOC(=O)CC[N@+]2(C)CCc3cc(OC)c(OC)cc3[C@@H]2Cc2ccc(OC)c(OC)c2)cc1OC` the cytotoxicity call was “inactive”. With `C[C@@H]1CN([C@H](C)CO)C(=O)c2cccc(NC(=O)c3ccc(-c4nccs4)cc3)c2O[C@H]1CN(C)Cc1ccc(C(=O)Nc2ccccc2N)cc1` the cytotoxicity call was “inactive”. With `C[C@H]1CCCCO[C@@H](CN(C)C(=O)NC2CCCCC2)[C@@H](C)CN([C@@H](C)CO)C(=O)c2cc(NC(=O)NC3CCCCC3)ccc2O1` the cytotoxicity call was “inactive”. In the case of `CCC(=O)Nc1ccc(Cl)cc1`, the cytotoxicity call is reported as “inactive”. For `COc1ccc([C@H]([C@H](Cc2ccccc2)OC(C)=O)N(C[C@H](/C=C/c2ccccc2)CC(=O)N(C)C)[C@@H](Cc2ccccc2)C(OC)OC)cc1`, the cytotoxicity call was “active”. With `COc1ccccc1CNC(=O)C[C@H]1C[C@@H]2c3cc(NC(=O)NC4CCCC4)ccc3O[C@@H]2[C@H](CO)O1` the cytotoxicity call was “inactive”. For `Cc1ccc(S(=O)(=O)N(C)C[C@H]2Oc3ccc(NC(=O)Nc4ccc(C(F)(F)F)cc4)cc3CC(=O)N([C@H](C)CO)C[C@H]2C)cc1`, the cytotoxicity call was “active”. `COc1cnc(NS(=O)(=O)c2ccc(N)cc2)nc1` was tested, and the cytotoxicity call was “inactive”. In the case of `C[C@@H]1CCCCO[C@@H](CN(C)CC2CCCCC2)[C@H](C)CN([C@@H](C)CO)C(=O)c2cc(NC(=O)c3ccccc3)ccc2O1`, the cytotoxicity call is reported as “inactive”. With `C[C@H](CO)N1C[C@H](C)[C@@H](CN(C)S(C)(=O)=O)Oc2ccc(NC(=O)NC3CCCCC3)cc2C1=O` the cytotoxicity call was “inactive”. With `COc1ccccc1O` the cytotoxicity call was “inactive”. With `Cn1c([N+](=O)[O-])cnc1COC(N)=O` the cytotoxicity call was “inactive”. `O=c1cc(-c2ccccc2)ss1` was tested, and the cytotoxicity call was “inactive”. With `C[C@@H]1CCCCO[C@H](CN(C)S(=O)(=O)c2cccs2)[C@@H](C)CN([C@@H](C)CO)C(=O)c2cc(NS(=O)(=O)c3cn(C)cn3)ccc2O1` the cytotoxicity call was “inactive”. With `N=C(N)Nc1nc2ccccc2[nH]1` the cytotoxicity call was “inactive”. With `CC12CCC3c4ccc(O)cc4CCC3C1CC(O)C2O` (stereo unspecified) the cytotoxicity call was “inactive”. `Cc1noc(C)c1NC(=O)N(C)C[C@H]1OCCCC[C@@H](C)Oc2ccc(NC(=O)CCC(F)(F)F)cc2C(=O)N([C@H](C)CO)C[C@@H]1C` was tested, and the cytotoxicity call was “inactive”. With `C[C@@H]1CN([C@H](C)CO)C(=O)c2cc(NS(=O)(=O)c3ccccc3)ccc2O[C@H]1CN(C)S(=O)(=O)c1cn(C)cn1` the cytotoxicity call was “inactive”. `O=C(Nc1cccc2cccnc12)[C@@H]1[C@H](c2cc(Cl)cc(Br)c2)CC(=O)N1C(=O)OCc1ccccc1` was tested, and the cytotoxicity call was “active”. In the case of `C[C@H]1CN([C@@H](C)CO)S(=O)(=O)c2ccc(C3=CCCC3)cc2O[C@@H]1CN(C)S(=O)(=O)c1cn(C)cn1`, the cytotoxicity call is reported as “inactive”. In the case of `C[C@@H]1CCCCO[C@H](CN(C)C(=O)Nc2ccc(C(F)(F)F)cc2)[C@H](C)CN([C@@H](C)CO)C(=O)c2cc(NS(=O)(=O)c3ccc(F)cc3)ccc2O1`, the cytotoxicity call is reported as “active”. In the case of `C[C@H](CO)N1C[C@H](C)[C@@H](CN(C)Cc2ccc(Cl)c(Cl)c2)Oc2ccc(NC(=O)Nc3ccc(C(F)(F)F)cc3)cc2C1=O`, the cytotoxicity call is reported as “active”. For `COC(=O)c1c(C(=O)OC)c2n(c(=O)c1-c1ccccc1)[C@@H]1c3ccccc3O[C@@](COCc3ccc(OC)cc3)([C@@H]1COC(=O)c1ccccc1)N2C`, the cytotoxicity call was “inactive”. In the case of `COC(=O)C1=C(C#N)NC(C)=C(C(=O)OC(C)C)C1c1cccc([N+](=O)[O-])c1` (stereo unspecified), the cytotoxicity call is reported as “active”. With `CCNC(=O)C[C@H]1CC[C@H](NC(=O)C2CC2)[C@H](CO)O1` the cytotoxicity call was “inactive”. `C[C@H]1CCCCO[C@H](CN(C)C(=O)NC2CCCCC2)[C@@H](C)CN([C@@H](C)CO)C(=O)c2cc(NC(=O)Nc3ccccc3)ccc2O1` was tested, and the cytotoxicity call was “active”. In the case of `COc1ccc2c(c1)OCC(Cc1ccc(O)c(OC)c1)C2=O` (stereo unspecified), the cytotoxicity call is reported as “inactive”. `O=C(C[C@@H]1CC[C@H]2[C@@H](COC[C@H](O)CN2C(=O)Nc2cccc(F)c2)O1)NCCCN1CCOCC1` was tested, and the cytotoxicity call was “inactive”. For `C[C@@H]1CCCCO[C@H](CN(C)S(=O)(=O)c2cccs2)[C@@H](C)CN([C@@H](C)CO)C(=O)c2cc(NC(=O)Nc3ccc(F)cc3)ccc2O1`, the cytotoxicity call was “inactive”. In the case of `C[C@H]1CN([C@@H](C)CO)C(=O)c2cc(NC(=O)C3CC3)ccc2O[C@@H]1CN(C)C(=O)NC1CCCCC1`, the cytotoxicity call is reported as “inactive”. For `O=C(C[C@@H]1CC[C@H]2[C@@H](COC[C@H](O)CN2C(=O)Nc2ccc(Cl)cc2)O1)NCCc1ccncc1`, the cytotoxicity call was “inactive”. In the case of `C[C@@H]1CCCCO[C@H](CN(C)C(=O)Nc2cccc3ccccc23)[C@H](C)CN([C@@H](C)CO)C(=O)c2cc(NC(=O)Nc3ccc4c(c3)OCO4)ccc2O1`, the cytotoxicity call is reported as “inactive”. For `COc1ccccc1C#Cc1cnc2c(c1)C(=O)N([C@H](C)CO)C[C@H](C)[C@H](CN(C)S(=O)(=O)c1cn(C)cn1)O2`, the cytotoxicity call was “inactive”. With `COc1ccc([C@H]([C@H](Cc2ccccc2)OC(C)=O)N(C[C@H](/C=C/c2ccccc2)OC(C)=O)[C@@H](Cc2ccccc2)C(OC)OC)cc1` the cytotoxicity call was “inactive”. With `COc1ccc(NC(=O)N(C)C[C@@H]2OCCCC[C@H](C)Oc3ccc(NS(=O)(=O)c4ccc(Cl)cc4)cc3C(=O)N([C@@H](C)CO)C[C@@H]2C)cc1` the cytotoxicity call was “inactive”. With `COc1ccccc1CNC(=O)C[C@@H]1C[C@@H]2c3cc(NC(=O)NC4CCCC4)ccc3O[C@@H]2[C@@H](CO)O1` the cytotoxicity call was “inactive”. In the case of `C[C@@H]1CN([C@H](C)CO)S(=O)(=O)c2ccc(C#Cc3ccncc3)cc2O[C@@H]1CN(C)S(=O)(=O)c1ccccc1`, the cytotoxicity call is reported as “active”. For `O=C(/C=C/c1ccccc1)C1CC1`, the cytotoxicity call was “inactive”. In the case of `O=C(O)CNC(=O)C1CCC1`, the cytotoxicity call is reported as “inactive”. For `C[C@@H]1CCCCO[C@@H](CN(C)Cc2ccc(Cl)c(Cl)c2)[C@H](C)CN([C@H](C)CO)C(=O)c2cc(N(C)C)ccc2O1`, the cytotoxicity call was “active”. In the case of `CC(C)CC#Cc1ccc2c(c1)O[C@H](CN(C)C(=O)NC1CCCC1)[C@@H](C)CN([C@H](C)CO)S2(=O)=O`, the cytotoxicity call is reported as “inactive”. `C[C@H]1CN([C@@H](C)CO)C(=O)Cc2cc(NC(=O)Nc3cccc4ccccc34)ccc2O[C@H]1CN(C)Cc1ccc(Oc2ccccc2)cc1` was tested, and the cytotoxicity call was “active”. For `Cc1ccc(S(=O)(=O)Nc2cccc3c2O[C@@H](CN(C)S(=O)(=O)c2ccc(F)cc2)[C@H](C)CN([C@@H](C)CO)C3=O)cc1`, the cytotoxicity call was “inactive”. `CC(C)CC#Cc1ccc2c(c1)O[C@H](CN(C)CC1CCOCC1)[C@@H](C)CN([C@H](C)CO)S2(=O)=O` was tested, and the cytotoxicity call was “inactive”. For `C[C@@H]1CN([C@@H](C)CO)C(=O)c2cc(NC(=O)Cc3cn(C)c4ccccc34)ccc2O[C@H]1CN(C)Cc1ccc(Oc2ccccc2)cc1`, the cytotoxicity call was “inactive”. With `C=c1cc(C)ccc1=C1NN=C(NC(=O)CC)O1` the cytotoxicity call was “inactive”. `CSc1nc(=O)c(CCO)c(C)[nH]1` was tested, and the cytotoxicity call was “inactive”.
